In PubChem BioAssay (Tox21):
Where “and” joins values, the source holds several entries; their conditions need not be identical. Equal values may be shown once. Records with an inconclusive call do not appear. Calls of active or inactive are those of the source. Calls follow the shape of the dose curve; as a rule, active = well fitted cell-killing curve with a large enough effect in the repeat runs; inconclusive = weak or mixed curves, or effect the other way; inactive = no such curve, though single readings can be large or run the other way.

Test: qHTS assay for identifying genotoxic compounds that show differential cytotoxicity against isogenic chicken DT40 cell lines with known DNA damage response pathways - wild type cell line (AID 743012); also: nearly all actives have a fitted effect of over 60% in size
Settings: DT40 wild type chicken cells viability, CellTiter-Glo, 40 h; series mostly up to 68.4 µM; activity change, negative = cytotoxicity: at the top concentration
How it was run: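 Using parental DT40 (300 cells/well), compounds delivered in DMSO incubate 40 h at 37 C/5% CO2. CellTiter-Glo reagent then stands 30 min at room temperature, and luminescence gives cell viability.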
% is scaled to controls: 0 for no effect and ±100 for the full control effect; potency is read from the fitted curve at half-maximal effect.

Which Potency does the source give for O=S(=O)(c1ccccc1)c1ccc(Cl)cc1 here?
The Potency was 61.1 µM (active).

Which “activity change, negative = cytotoxicity” value does the source give for CCCCC(CC)CNCC(CC)CCCC (configuration not stated) here?
The value was 5.96% (inactive).

For CNCCCC1c2ccccc2C=Cc2ccccc21, which Potency is on record?
The Potency was 4.52 µM (active).

For C1COCO1, which “activity change, negative = cytotoxicity” value is on record?
Its value is 4.13% (inactive).

For OC(CCCN1CCCCC1)(c1ccccc1)c1ccccc1, which Potency is on record?
The Potency was 13.3 µM (active).

Which “activity change, negative = cytotoxicity” value does the source give for CCCc1c(OCCCOc2ccc(OCC(=O)O)cc2)ccc(C(C)=O)c1O here?
The value was -0.0781% (inactive).

For COc1ccc(C(=O)c2cccc(O)c2)c(OC)c1, which “activity change, negative = cytotoxicity” value is on record?
The value was -1.93% (inactive).

With Fc1ccccc1[C@@H](F)COC1CCC(Nc2ncnc3[nH]ncc23)CC1 (some centres not stated) as the compound, how does the Potency read?
The Potency was 15.4 µM (active).

Which “activity change, negative = cytotoxicity” value does the source give for O=C(CCCCCCCCC#CI)Oc1ccccc1 here?
Its value is -8.47% (inactive).

For CCCCCCCCCCCCCCCCBr, which “activity change, negative = cytotoxicity” value is on record?
Its value is 4.03% [at 31.4 µM] (inactive).

For O=C1NCCN1, which “activity change, negative = cytotoxicity” value is on record?
The value was 0.611% (inactive).

With CC(=O)Nc1ccc(N)cc1 as the compound, how does the “activity change, negative = cytotoxicity” value read?
Its value is 6.47% [at 95 µM] (inactive).

Which “activity change, negative = cytotoxicity” value does the source give for CCC(C)(C)C1CCC(O)CC1 (configuration not stated) here?
The value was -11.5% (inactive).

With Cc1ccc(/C=N/n2c(-c3ccccc3)csc2=S)cc1 as the compound, how does the Potency read?
Its Potency is 26.6 µM (active).

With CNC(=O)N(c1ccccc1)c1ccccc1 as the compound, how does the “activity change, negative = cytotoxicity” value read?
The value was -1.62% [at 95 µM] (inactive).

With Cc1cc(O)c2c(O)c3c(O)cccc3cc2c1 as the compound, how does the “activity change, negative = cytotoxicity” value read?
Its value is -19.1% (inactive).

For CC(CCc1ccc2c(c1)OCO2)NN (configuration not stated), which “activity change, negative = cytotoxicity” value is on record?
Its value is 4.58% (inactive).

For Cc1cc(O)c(C(C)C)cc1Cl, which “activity change, negative = cytotoxicity” value is on record?
The value was 9.21% (inactive).

For COC(=O)[C@@H]1CC2=CC(=O)CC[C@]2(C)[C@@]23O[C@@H]2C[C@@]2(C)[C@@H](CC[C@@]24CCC(=O)O4)[C@H]13, which “activity change, negative = cytotoxicity” value is on record?
The value was -1.06% (inactive).

With CCCCCCCCCCOS(=O)(=O)O as the compound, how does the “activity change, negative = cytotoxicity” value read?
The value was -13.6% (inactive).

With C[C@@H]1C[C@H]2[C@@H]3CCC4=CC(=O)C=C[C@]4(C)[C@@]3(F)[C@@H](O)C[C@]2(C)[C@H]1C(=O)CO as the compound, how does the Potency read?
The Potency was 13.3 µM (active).

With CO[C@H]1C=CO[C@@]2(C)Oc3c(C)c(O)c4c(O)c(c5c(c4c3C2=O)=NC2(CCN(CC(C)C)CC2)N=5)NC(=O)/C(C)=C\C=C/[C@H](C)[C@H](O)[C@@H](C)[C@@H](O)[C@@H](C)[C@H](OC(C)=O)[C@@H]1C as the compound, how does the Potency read?
The Potency was 16.8 µM (active) and 42.3 µM (active).

With O=C(O)c1snc(Cl)c1Cl as the compound, how does the Potency read?
The Potency was 61.1 µM (active).

Which Potency does the source give for CN(C)C(=O)Nc1ccc(Oc2ccc(Cl)cc2)cc1 here?
Its Potency is 21.7 µM (active).

Which “activity change, negative = cytotoxicity” value does the source give for Cc1ccnc2ccccc12 here?
The value was 13.4% (inactive).

For OCCSc1ccccc1, which “activity change, negative = cytotoxicity” value is on record?
The value was -2.96% (inactive).

For CO[Si](C)(OC)OC, which “activity change, negative = cytotoxicity” value is on record?
Its value is 7.12% (inactive).

For CC(=O)Oc1ccc(C(=C2CCCCC2)c2ccc(OC(C)=O)cc2)cc1, which “activity change, negative = cytotoxicity” value is on record?
Its value is 13.7% (inactive).

For CCCCCCOC(=O)CCCCCCCC(=O)OCCCCCC, which “activity change, negative = cytotoxicity” value is on record?
Its value is 4.6% (inactive).

Which “activity change, negative = cytotoxicity” value does the source give for O=C(O)c1cccc(O)c1 here?
The value was 1.4% [at 95 µM] (inactive).

For CC(=O)Oc1ccc2c(c1)CC[C@@H]1[C@@H]2CC[C@]2(C)[C@@H](O)CC[C@@H]12, which Potency is on record?
The Potency was 29.8 µM (active).

With c1cc[c]([Bi]([c]2ccccc2)[c]2ccccc2)cc1 as the compound, how does the Potency read?
The Potency was 61.1 µM (active).

With C=CC(=O)NCOCC(C)C as the compound, how does the “activity change, negative = cytotoxicity” value read?
The value was 1.93% (inactive).

With CCC(C)(O)CCC=C(C)C (configuration not stated) as the compound, how does the “activity change, negative = cytotoxicity” value read?
The value was -2.05% (inactive).

Which Potency does the source give for COC(OC)(C(=O)c1ccccc1)c1ccccc1 here?
The Potency was 54.4 µM (active).

For Cc1oncc1C(=O)Nc1ccc(C(F)(F)F)cc1, which Potency is on record?
Its Potency is 7.7 µM (active).

For CC1(C)C(=O)N(Br)C(=O)N1Cl, which Potency is on record?
The Potency was 61.1 µM (active).
